Data reported in PubChem BioAssay (Tox21).
Inconclusive results are not listed. The source made the active and inactive calls. Unless noted, calls follow the shape of the dose curve; as a rule, active = well fitted curve in the direction sought with a large enough effect in the repeat runs; inconclusive = weak or mixed curves; inactive = no such curve, though single readings can be large; an effect the other way counts as inactive or inconclusive.

Assays:
[1] = qHTS RealTime-Glo MT Cell Viability Assay in HEK293 cells - 0 hour (AID 1224880); also: top concentration of the series differs between compounds; nearly all actives have a fitted effect of over 45% in size
In short: (§1)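 Cells were seeded together with NanoLuc luciferase and a prosubstrate that viable cells reduce to a luciferase substrate. After a 5 h incubation at 37 C/5% CO2, compounds were added and luminescence was measured repeatedly during 40 h of treatment.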

[2] = A CellTox Green Cytotoxicity Assay to monitor cytotoxicity in HEK293 cells - 32 hour (AID 1224881); also: nearly all actives have a fitted effect of over 40% in size; also: potency is read from the fitted curve at half-maximal effect
In short: (§2)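 Nonlytic real-time cytotoxicity: HEK293 + CellTox Green reagent plated, 5 h preincubation, pintool compound addition (23 nL in DMSO), 37 C for 40 h, fluorescence measured at successive time points.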

[3] = A CellTox Green Cytotoxicity Assay to monitor cytotoxicity in HepG2 cells - 0 hour (AID 1224882); also: nearly all actives have a fitted effect of over 35% in size; also: potency is read from the fitted curve at half-maximal effect
In short: (§3)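 Read-out is fluorescence of a cyanine dye excluded from live cells that stains DNA of dead HepG2 cells, with signal proportional to cytotoxicity. Plates were read at 0, 8, 16, 24, 32 and 40 h after compound addition.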

[4] = A CellTox Green Cytotoxicity Assay to monitor cytotoxicity in HepG2 cells - 32 hour (AID 1224883); also: nearly all actives have a fitted effect of over 50% in size; also: potency is read from the fitted curve at half-maximal effect
In short: as §3

[5] = A CellTox Green Cytotoxicity Assay to monitor cytotoxicity in HEK293 cells - 8 hour (AID 1224884); also: nearly all actives have a fitted effect of over 35% in size; also: potency is read from the fitted curve at half-maximal effect
In short: as §2

[6] = qHTS RealTime-Glo MT Cell Viability Assay in HEK293 cells - 24 hour (AID 1224886); also: top concentration of the series differs between compounds; nearly all actives have a fitted effect of over 50% in size
In short: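 Luminescence generated by NanoLuc from substrate produced by living HEK293 cells served as the viability signal. Each value reflects the reading at its stated time point during continuous 40 h compound exposure at 37 C.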

[7] = qHTS RealTime-Glo MT Cell Viability Assay in HEK293 cells - 8 hour (AID 1224887); also: top concentration of the series differs between compounds; nearly all actives have a fitted effect of over 50% in size
In short: as §1

[8] = A CellTox Green Cytotoxicity Assay to monitor cytotoxicity in HEK293 cells - 16 hour (AID 1224888); also: nearly all actives have a fitted effect of over 35% in size; also: potency is read from the fitted curve at half-maximal effect
In short: as §2

[9] = qHTS RealTime-Glo MT Cell Viability Assay in HepG2 cells - 0 hour (AID 1224889); also: nearly all actives have a fitted effect of over 50% in size
In short: (§4)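 Tox21 10K library screened in qHTS format on HepG2 cells carrying RealTime-Glo reagents. Compounds were added after a 5 h preincubation, and the luminescent signal from continuous culture was measured repeatedly during 40 h treatment.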

[10] = qHTS assay to identify small molecule antagonists of the estrogen receptor alpha (ER-alpha) signaling pathway using the BG1 cell line in the presence of 0.1 nM 17-beta-estradiol - cell viability counter screen (AID 1259241); also: nearly all actives have a fitted effect of over 40% in size; also: potency is read from the fitted curve at half-maximal effect
In short: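 VM7Luc4E2, 4,000 cells/well, phenol red-free medium + 10% charcoal-stripped FBS; 24 hr plating; cpd + 0.1 nM E2 final, 22 hr 37C/5% CO2; CellTiter-Fluor 30 min, fluorescence.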

[11] = qHTS assay to identify small molecule antagonists of the androgen receptor (AR) signaling pathway using the MDA cell line in the presence of 0.5 nM R1881 - cell viability counter screen (AID 1259242); also: nearly all actives have a fitted effect of over 45% in size
In short: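 Counter screen for cytotoxicity run in the same wells as the AR antagonist reporter screen: MDA-kb2 cells were treated 16 hr with test compounds and 0.5 nM R1881, then live-cell protease activity was measured by fluorescence.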

[12] = target: Androgen receptor (Homo sapiens) (UniProt P10275); test: qHTS assay to identify small molecule antagonists of the androgen receptor (AR) signaling pathway using the MDA cell line in the presence of 0.5 nM R1881 (AID 1259243); also: nearly all actives have a fitted effect of over 50% in size
Sequence of Androgen receptor (Homo sapiens) (P10275 whole entry, looked up): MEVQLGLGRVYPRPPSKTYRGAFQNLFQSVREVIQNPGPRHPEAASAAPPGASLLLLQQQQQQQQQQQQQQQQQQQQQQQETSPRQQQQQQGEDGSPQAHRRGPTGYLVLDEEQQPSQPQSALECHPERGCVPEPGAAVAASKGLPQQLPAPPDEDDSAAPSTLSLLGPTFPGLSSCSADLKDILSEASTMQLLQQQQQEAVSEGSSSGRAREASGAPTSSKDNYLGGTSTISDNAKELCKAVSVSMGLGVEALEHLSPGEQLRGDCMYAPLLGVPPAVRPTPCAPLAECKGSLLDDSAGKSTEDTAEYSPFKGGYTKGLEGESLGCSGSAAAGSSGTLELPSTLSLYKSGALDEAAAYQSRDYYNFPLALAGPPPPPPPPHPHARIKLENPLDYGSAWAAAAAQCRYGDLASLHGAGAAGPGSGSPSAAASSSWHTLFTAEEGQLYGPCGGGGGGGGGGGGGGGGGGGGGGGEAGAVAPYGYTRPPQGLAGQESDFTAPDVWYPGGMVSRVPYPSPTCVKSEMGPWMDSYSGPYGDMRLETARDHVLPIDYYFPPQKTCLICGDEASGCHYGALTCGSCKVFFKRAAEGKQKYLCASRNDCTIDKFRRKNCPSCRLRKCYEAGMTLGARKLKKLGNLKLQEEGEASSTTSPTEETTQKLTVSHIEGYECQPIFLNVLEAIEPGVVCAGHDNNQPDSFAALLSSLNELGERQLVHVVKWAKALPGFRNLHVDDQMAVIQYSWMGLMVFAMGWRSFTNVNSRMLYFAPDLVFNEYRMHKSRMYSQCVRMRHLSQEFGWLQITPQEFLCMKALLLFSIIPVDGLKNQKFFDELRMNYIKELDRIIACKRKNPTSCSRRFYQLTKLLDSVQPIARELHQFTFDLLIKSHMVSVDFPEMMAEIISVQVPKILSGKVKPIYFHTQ
In short: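 Luciferase luminescence is the read-out: compounds are tested for suppressing 0.5 nM R1881-driven MMTV reporter activity in MDA-kb2 cells after 16 hr at 37C.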

[13] = qHTS assay to identify small molecule phospholipidosis (PLD) inducers (AID 1259344; active = well fitted curve in the direction sought with a large enough effect; an effect the other way counts as inactive or inconclusive)
In short: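 Quantitative HTS in HepG2: compound plus LipidTOX Red dye for 24 h, paraformaldehyde fixation with Hoechst 33342, widefield high-content imaging; amiodarone as positive and DMSO as negative control.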

[14] = qHTS assay to identify small molecule HDAC inhibitors (AID 1259364); also: nearly all actives have a fitted effect of over 45% in size; also: potency is read from the fitted curve at half-maximal effect
In short: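 Luminescence from a cell-permeant luminogenic class I/II HDAC substrate reports endogenous deacetylase activity in intact HCT-116 cells treated with compounds for 2 h.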

[15] = qHTS assay to identify small molecule HDAC inhibitors - cell viability counter screen (AID 1259365)
In short: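 Luminescence from CellTiter-Glo, developed 30min at room temperature, reports viability of wild-type HCT-116 cells treated 2hr with compounds at 37 C and 5% CO2 after overnight plating.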

[16] = qHTS assay to identify small molecule agonists of the sonic hedgehog signaling (Shh) pathway - cell viability counter screen (AID 1259366); also: nearly all actives have a fitted effect of over 50% in size
In short: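 Cytotoxicity counter screen run in the same wells as the Shh reporter assay. NIH/3T3 cells carrying a Gli1 response element–driven luciferase were treated with DMSO-dissolved compounds for 24hr, and live-cell protease activity was measured with CellTiter-Fluor.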

[17] = qHTS assay to identify small molecule antagonists of the sonic hedgehog signaling (Shh) pathway - cell viability counter screen (AID 1259367); also: nearly all actives have a fitted effect of over 55% in size; also: potency is read from the fitted curve at half-maximal effect
In short: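 Seed 3T3 Gli1-Luc cells at 2,000 per well; incubate 4 hr; add compound in DMSO, then conditioned medium; incubate at 37C with 5% CO2; add CellTiter-Fluor after 23 hr; read fluorescence 1 hr later.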

[18] = qHTS RealTime-Glo MT Cell Viability Assay in HepG2 cells - 16 hour (AID 1224885); also: nearly all actives have a fitted effect of over 50% in size
In short: as §4

[19] = A CellTox Green Cytotoxicity Assay to monitor cytotoxicity in HepG2 cells - 8 hour (AID 1224890); also: nearly all actives have a fitted effect of over 45% in size; also: potency is read from the fitted curve at half-maximal effect
In short: as §3

[20] = target: Estrogen receptor (Homo sapiens) (UniProt P03372); test: qHTS assay to identify small molecule antagonists of the estrogen receptor alpha (ER-alpha) signaling pathway using the BG1 cell line in the presence of 0.1 nM 17-beta-estradiol (AID 1259244); also: nearly all actives have a fitted effect of over 50% in size
Sequence of Estrogen receptor (Homo sapiens) (P03372 whole entry, looked up): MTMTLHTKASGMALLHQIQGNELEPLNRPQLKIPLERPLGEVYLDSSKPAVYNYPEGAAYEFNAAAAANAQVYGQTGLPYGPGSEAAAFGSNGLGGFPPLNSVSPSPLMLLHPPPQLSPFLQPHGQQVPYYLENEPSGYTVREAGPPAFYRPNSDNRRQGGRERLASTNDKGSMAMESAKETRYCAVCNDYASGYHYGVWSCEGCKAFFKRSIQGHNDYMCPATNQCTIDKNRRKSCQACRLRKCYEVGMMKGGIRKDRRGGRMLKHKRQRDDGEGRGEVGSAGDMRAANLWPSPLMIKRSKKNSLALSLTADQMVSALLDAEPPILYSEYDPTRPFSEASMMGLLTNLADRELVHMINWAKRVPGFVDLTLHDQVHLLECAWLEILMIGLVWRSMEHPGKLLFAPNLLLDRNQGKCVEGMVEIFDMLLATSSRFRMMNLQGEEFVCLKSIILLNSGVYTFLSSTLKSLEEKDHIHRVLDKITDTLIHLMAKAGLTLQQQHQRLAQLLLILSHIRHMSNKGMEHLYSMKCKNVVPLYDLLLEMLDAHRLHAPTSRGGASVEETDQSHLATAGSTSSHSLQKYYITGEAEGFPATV
In short: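 Cells: VM7Luc4E2, endogenous ER-alpha, 4x ERE-luc stable. Pre-culture 5 d, phenol red-free, charcoal-stripped FBS. Plated 24 h, compound + E2 0.1 nM final, 22 h 37C/5% CO2. Readout ONE-Glo luminescence.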
% is scaled to controls: 0 for no effect and ±100 for the full control effect.

CN(C)Cc1ccccc1
inactive: outcome [1] | Potency [2] | Potency [3] | Potency [4] | Potency [5] | Potency [6] | Potency [7] | Potency [8] | Potency [9] | Potency [10] | outcome [11] | Potency [12] | outcome [13] | Potency [14] | outcome [15] | Potency [16] | Potency [17]

CN1C(=O)CC(c2ccccc2)C1=O (configuration not stated)
inactive: outcome [1] | Potency [2] | Potency [3] | Potency [4] | Potency [5] | outcome [18] | Potency [6] | Potency [7] | Potency [8] | Potency [19] | Potency [10] | outcome [11] | outcome [13] | Potency [14] | outcome [15] | Potency [16] | Potency [17]

C=CCCC=C
inactive: outcome [1] | Potency [2] | Potency [3] | Potency [4] | Potency [5] | Potency [6] | Potency [7] | Potency [8] | Potency [9] | Potency [19] | Potency [10] | outcome [11] | Potency [14] | outcome [15] | Potency [16] | Potency [17]

CCN1CC(CCN2CCOCC2)C(c2ccccc2)(c2ccccc2)C1=O (configuration not stated)
inactive: outcome [1] | Potency [2] | Potency [3] | Potency [4] | Potency [5] | Potency [6] | Potency [7] | Potency [8] | Potency [9] | Potency [19] | Potency [10] | outcome [11] | outcome [13] | Potency [14] | outcome [15]

Cc1ccc(C=O)s1
active: Potency [2] 43.6 µM | Potency [3] 43.6 µM | Potency [4] 38.9 µM | Potency [5] 43.6 µM | Potency [8] 38.9 µM | Potency [19] 38.9 µM
inactive: outcome [1] | outcome [18] | Potency [6] | Potency [7] | Potency [10] | outcome [11] | Potency [14] | outcome [15] | Potency [16] | Potency [17]

NC(=O)Cc1cccc(C(=O)c2ccccc2)c1N
inactive: outcome [1] | Potency [2] | Potency [3] | Potency [4] | Potency [5] | outcome [18] | Potency [7] | Potency [8] | Potency [9] | Potency [19] | Potency [10] | outcome [11] | PLD induction [13] -0.295% [at 7.66 µM] | outcome [15] | Potency [16] | Potency [17]

CCN(CCCc1ccccc1)CCCc1ccccc1
inactive: outcome [1] | Potency [2] | Potency [3] | Potency [4] | Potency [5] | outcome [18] | Potency [7] | Potency [8] | Potency [9] | Potency [19] | Potency [10] | outcome [11] | Potency [20] | outcome [13] | Potency [14] | outcome [15] | Potency [16] | Potency [17]

Cc1nnc(SCC2=C(C(=O)O)N3C(=O)[C@@H](NC(=O)Cn4cnnn4)[C@H]3SC2)s1
inactive: outcome [1] | Potency [2] | Potency [3] | Potency [4] | Potency [5] | Potency [6] | Potency [7] | Potency [8] | Potency [9] | Potency [19] | Potency [10] | outcome [11] | Potency [20] | outcome [13] | Potency [14] | outcome [15] | Potency [16] | Potency [17]

O=S(=O)(O)C(F)(F)F
inactive: outcome [1] | Potency [2] | Potency [3] | Potency [4] | Potency [5] | outcome [18] | Potency [6] | Potency [8] | Potency [9] | Potency [10] | outcome [11] | Potency [20] | Potency [14] | outcome [15] | Potency [16] | Potency [17]

CCOC(=O)c1ccccc1O
inactive: outcome [1] | Potency [2] | Potency [3] | Potency [4] | Potency [5] | Potency [6] | Potency [7] | Potency [8] | Potency [9] | Potency [19] | Potency [10] | outcome [11] | outcome [13] | Potency [14] | outcome [15] | Potency [16] | Potency [17]

O=C(O)C(=O)Cc1c[nH]c2ccccc12
inactive: outcome [1] | Potency [2] | Potency [3] | Potency [4] | Potency [5] | outcome [18] | Potency [6] | Potency [7] | Potency [8] | Potency [19] | Potency [10] | outcome [11] | Potency [14] | outcome [15] | Potency [16] | Potency [17]

CCCCOc1cc(C(=O)NCCN(CC)CC)c2ccccc2n1
active: Potency [4] 23.9 µM
inactive: outcome [1] | Potency [2] | Potency [3] | Potency [5] | outcome [18] | Potency [8] | Potency [19] | Potency [10] | outcome [11] | Potency [14] | outcome [15] | Potency [17]

CCCCc1ccc2nc(NC(=O)OC)[nH]c2c1
active: Potency [14] 10.6 µM
inactive: outcome [1] | Potency [2] | Potency [3] | Potency [4] | Potency [5] | Potency [6] | Potency [7] | Potency [8] | Potency [9] | Potency [19] | Potency [10] | outcome [11] | Potency [12] | Potency [20] | outcome [13] | outcome [15] | Potency [16]

Cc1cc2c(s1)Nc1ccccc1N=C2N1CCN(C)CC1
active: Potency [10] 13.3 µM | Potency [17] 5.31 µM
inactive: outcome [1] | Potency [2] | Potency [3] | Potency [4] | Potency [5] | Potency [6] | Potency [7] | Potency [8] | Potency [9] | Potency [19] | outcome [11] | Potency [20] | outcome [13] | Potency [14] | outcome [15]

CN(C)CC[C@@H](c1ccc(Cl)cc1)c1ccccn1
inactive: outcome [1] | Potency [2] | Potency [3] | Potency [4] | Potency [5] | Potency [6] | Potency [7] | Potency [8] | Potency [9] | Potency [19] | Potency [10] | outcome [11] | PLD induction [13] 19.5% [at 1.53 µM] | Potency [14] | outcome [15] | Potency [16] | Potency [17]
